High-throughput results as filed in PubChem BioAssay.
Shown are actives, neighbours in structure and some others; about 7.3% of the full set was active somewhere.
VACV Venus inh – vaccinia inhibition (Venus reporter); Potency, µM (doses to about 36.5 µM), most hits filed as inhibitors; 0.46% of 330,000 active; Vaccinia virus Venus reporter expression, fluorescence; calls by dose curve; tested in A549 cells; further: nearly all actives have a fitted effect of over 30% in size
FMDV antiviral – blocks foot and mouth disease virus; Potency, µM (doses to about 57.9 µM), hits mostly inhibitors; FMDV antiviral cell-based qHTS; 1.2% of 410,000 active; calls by dose curve; tested in HEK293T cells; further: read-out not given here; nearly all actives have a fitted effect of over 45% in size
Vaccinia mCherry – vaccinia inhibition (mCherry reporter); Vaccinia virus mCherry reporter infection, fluorescence; Potency, µM (titrated, usually from 36.5 µM), most hits filed as inhibitors; 0.63% of 310,000 active; calls by dose curve; tested in A549 cells; further: nearly all actives have a fitted effect of over 35% in size
HCV inh – inhibitors of hepatitis C virus infection. Huh7.5.1 HCVcc-Cre infection, luciferase reporter, 44 h. Potency, µM (highest dose often 41.8 µM), actives largely listed as inhibitors. 3.4% of 340,000 active. AID 651820; active means well fitted inhibition curve with a large enough effect; inconclusive means small, poorly fitted or top-dose-only effect, or another doubt; inactive means no such curve, though single readings can be large or run the other way
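Cells seeded at 1,000/well and cultured 4 h, then compounds added followed by HCVcc-Cre virus (~0.5 moi). After 44 h further culture, luciferase substrate was added, plates held 15 min at room temperature, and luminescence read for 15 sec.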
HCMV antiviral – blocks human cytomegalovirus replication; HFF cells, HCMV-luciferase reporter, 72 h; stronger effect = lower value; activity change, negative = inhibition, % at 57.5 µM; 4.5% of 410,000 active; in the data active means activity change below about -60%; inconclusive means no clear call, values can overlap the other calls; inactive means above about -39%
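Human foreskin fibroblasts infected with luciferase-reporter HCMV at MOI 1 PFU/cell, compounds at two doses. Luciferase measured 72 h post infection; normalized to buffer-only basal and Salinomycin (10uM) controls.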
A number is an active result; - = inactive; ? = inconclusive; . = not tested or not shown.

SMILES	VACV Venus inh	FMDV antiviral	Vaccinia mCherry	HCV inh	HCMV antiviral
O=C(NCCc1ccc(F)cc1)c1cc2ccccc2oc1=O	.	-	.	-	-
CN(C)NC(=S)NC(=O)C12CC3CC(CC(C3)C1)C2	-	-	-	-	-
Cc1ccc2c(c1)C(C1(O)C(=O)N(Cc3ccccc3)c3ccccc31)C(=O)N2C (configuration not stated)	.	.	.	.	-
Cc1cc(Cl)ccc1OCCCC(=O)NO	-	-	-	7.1µM	-
COc1ccc(CN(C2CCCC2)S(=O)(=O)c2cc(Br)ccc2Br)c(OC)c1	.	.	.	.	-
CCOc1cc(CNCc2ccccc2)ccc1OCC(=O)NC1CCCCC1	-	-	-	2.5µM	-
CN(C)/C=N/C(=S)Nc1ccc(Cl)cc1	-	-	-	-	-
Cc1cc(CNC(=O)C2(C(F)(F)F)C/C(=C\Cc3ccccc3)CCCO2)nn1C (configuration not stated)	-	-	-	-	-
COC(=O)[C@]12CCCCC=C1N(Cc1ccco1)C(=O)[C@H](CC(=O)NCc1cccc3ccccc13)C2	-	-	-	.	-
Cc1c(C(=O)NCc2ccc(F)cc2)sc(=O)n1Cc1ccccc1F	-	-	-	.	-
Cc1nc(-c2ccccc2)sc1-c1nc(-c2ccncc2)ncc1S(=O)(=O)c1ccccc1	-	?	-	?	-81.8
CCc1nc2c(OCCOc3ccc(F)cc3)cccn2c1N(C)C(=O)c1ccco1	-	?	-	.	-
COc1cc(/C=C2/SC(=O)N(CC(=O)N3CCCC3)C2=O)ccc1Oc1ccc([N+](=O)[O-])cn1	-	31.6µM	-	?	?
O=C(c1ccccc1Br)N(CCc1ccccc1)C(CCc1ccccc1)c1nc2ccccc2[nH]1 (configuration not stated)	.	.	.	.	-
Cn1cc(CN2CCCC(C(=O)Nc3ccc(-c4cccc(F)c4)cc3)C2)cn1 (configuration not stated)	.	?	.	?	-72
CCOC(=O)c1c(-c2ccccc2)nc2ccccn12	.	-	.	-	-63
COCCCNC(NC(=O)c1ccc(Br)cc1)C(Cl)(Cl)Cl (configuration not stated)	-	-	-	-	-66
O=C(O)COc1ccc(/C=N/NC(=O)Cc2ccc(Cl)cc2)cc1	-	-	-	-	-100.8
CCOC(=O)c1c(-c2ccccc2)nc2c(C)cccn12	.	-	.	-	-
CCc1cccc(C)c1NC(=O)C(CC)Sc1nc2ccncc2[nH]1 (configuration not stated)	-	-	-	.	-
COC(=O)c1ccc(NS(=O)(=O)NC(=O)c2cn(C)c3ccccc23)cc1	.	-	.	-	-
O=[N+]([O-])c1ccc(N/N=C/c2ccc[nH]2)cc1	?	-	5µM	1µM	?
CN(c1ccc(OCC(=O)N2CCN(c3ccc(F)cc3)CC2)cc1)S(=O)(=O)c1cccs1	-	-	-	3.55µM	-
Cc1cc(C2=NNC(=NC3CC3)SC2)c(C)n1-c1c(C)n(C)n(-c2ccccc2)c1=O	-	-	-	-	-
O=C(c1ccco1)N1CCN(C(=S)Nc2cccc([N+](=O)[O-])c2)CC1	-	?	-	-	-68.8
SMILES	VACV Venus inh	FMDV antiviral	Vaccinia mCherry	HCV inh	HCMV antiviral
Cc1ccc(Cl)c(NC(=O)COC(=O)c2ccccc2C(=O)c2ccc(Cl)c([N+](=O)[O-])c2)c1Cl	?	?	?	?	-102
Cc1cc(Cl)ccc1OCC(=O)Nc1ccc2oc(=O)ccc2c1	-	-	-	?	-
Cc1ccc(Cn2ncc3c(N4CCN(Cc5ccc(Cl)cc5)CC4)ncnc32)cc1	-	?	-	4.47µM	-82.1
COc1ccc(Cn2c(=O)[nH]c3cc(C(=O)N4CCN(c5ccccc5)CC4)ccc3c2=O)cc1	-	-	-	-	-
COc1ccc(/C=C/C(=O)c2ccc(C(=O)/C=C/c3ccc(OC)c(OC)c3)cc2)cc1OC	.	?	.	4.5µM	-76
O=C1NC(=S)N/C1=C/c1ccc(-c2c(Br)cc([N+](=O)[O-])cc2Br)o1	.	.	.	8.9µM	.
COc1cccc(NC(=O)Nc2cc(C)ccc2OC)c1	-	-	-	-	?
CCCn1cc(SCC(=O)Nc2ccc3c(c2)OCO3)c2ccccc21	-	-	?	14µM	-65
COc1ccc(OC)c(NC(=O)CN2C(=O)CC(C)Sc3ccccc32)c1 (configuration not stated)	-	-	-	.	-
